CFTR F508del cor = F508del CFTR correction, initial screen, CFBE line, single point | 350,000 compounds, 0.36% hits | activity (quench increase), % at 7.58 µM | CFBE cells, YFP halide quenching; stimulated with forskolin plus potentiator P3; % fluorescence drop versus neutral controls;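 active = mean added fluorescence quench of at least 8% versus neutral control, with both replicates also reaching 8%; inconclusive = only one of the mean or replicate conditions met; inactive = mean below 8% and not both replicates reaching 8%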;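 note: cells transiently co-express mutant CFTR-F508del with the halide-sensitive YFP; corrector assay measuring rescue of mutant channel to the surface after 24 h compound exposure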
HIV Env fusion = inhibitors of HIV-1 Env-driven cell-cell fusion, primary screen, HeLa-JRFL effector, CEM21 target cells, luciferase | inhibition, % at 12.3 µM | 360,000 compounds, 1.1% hits | AID 651610, 2012;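 active = mean replicate inhibition score of at least 50 and every replicate individually at or above 50; inconclusive = only one of the two criteria met; inactive = mean below 50 and not all replicates reaching 50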;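 note: 0% = plate neutral controls and 100% = maraviroc near 300 nM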
Wnt bcat act = Wnt/beta-catenin pathway activators, primary screen, cell-based, plate reader, single point. Wnt/beta-catenin reporter cell assay, activator. activation, % at 9.35 µM. 300,000 compounds, 1.2% hits; in the data active = activation above about 30%, passing the limit was not always enough; inconclusive = no clear call, values can overlap the other calls;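 note: 0% = neutral control wells and 100% = positive control wells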
INS-1E GSIS act = GLuc luminescence reporter in INS-1E cells, primary screen for activators of glucose-dependent secretion of insulin | INS-1E GLuc reporter insulin secretion, 2-3 h | activation, % at 16.6 µM | 370,000 compounds, 0.61% hits;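 active = lowest replicate activation of at least 40%, so every replicate reaches that level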;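 note: 0% = median of neutral control wells and 100% = median of IBMX positive control wells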
MITF TRPM1 HTS = activators of MITF-driven TRPM1 promoter reporter, primary screen, cell-based, SK-MEL-5, luciferase, single point; AID 588334, 2011; activation, % at 12.5 µM; SK-MEL-5 TRPM1-promoter luciferase, 24 h; % of positive control, neutral wells = 0; 300,000 compounds, 0.75% hits;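 active = mean activation of at least 80% with every replicate also reaching 80%; inconclusive = mean reaches 80% but some replicate falls short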;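 note: 0% = neutral control wells and 100% = parthenolide positive control wells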
* = called active by the depositor; ? = inconclusive; . = not tested or not shown; [ ] = remark or other dose. Hits are enriched below; roughly 2.7% of the tested compounds scored in any of these assays.

SMILES | CFTR F508del cor | HIV Env fusion | Wnt bcat act | INS-1E GSIS act | MITF TRPM1 HTS
COC(=O)c1sccc1NC(=S)N1CCN(C)CC1 | -0.9 | -3.3 | -0.1 | 41.9* | -8.3
COc1ccc([C@H]2/C=C\CN(C(=O)C3CC3)[C@@H](C)C(=O)N2Cc2ccc(F)cc2)cc1 | 1.0 | 69.7* | -2.6 | -17.6 | -6.7
CCCCc1c(-c2ccc(OC)c(OC)c2)ncn1CCc1ccccc1OC | 2.4 | 17.5 | -6.8 | -24.8 | .
CS(=O)(=O)NCCCCNc1ccc(C(F)(F)F)cc1[N+](=O)[O-] | 3.9 | -8.6 | -1.4 | -51.5 | 8.0
COc1ccc(-c2cn3cccc(C)c3n2)cc1F | 4.0 | -82.7 | 33.1* | 6.5 | 91.5*
COc1cccc(CNC(=O)CSc2nc3ccc(C)cc3[nH]2)c1 | 8.4* | -5.7 | -1.4 | 8.3 | -17.8
COc1ccc(-n2cnc3sc(-c4ccccc4)cc3c2=O)cc1 | . | . | . | 50.2 | 123.6*
Cc1ccn2c(=O)nc(SCC(=O)c3ccc(Cl)cc3)nc2c1 | 1.0 | 0.1 | 7.1 | 31.6 | 13.5
O=C(Nc1ccc(Cl)cn1)c1ccccc1[N+](=O)[O-] | 6.1 | -71.6 | 2.8 | 11.9 | 0.2
CCNC(=O)c1sc2cc(C)ccc2c1Cl | -2.4 | -56.8 | 9.6 | 0.9 | 73.2
Cc1noc(C)c1NC(=O)Nc1ccc2c(c1)C(=O)N([C@@H](C)CO)C[C@@H](C)[C@@H](CN(C)C(=O)CCCN(C)C)OCCCC[C@@H](C)O2 | -2.3 | -19.9[16.7 µM] | . | 1.1 | .
Cc1ccc(-c2ccc(C(=O)O)c(C)n2)cc1 | -1.2 | . | -3.0 | 7.0 | -7.9
CCNC(=O)C[C@@H]1CC[C@@H]2[C@H](COC[C@@H](O)CN2C(=O)c2ccccn2)O1 | -1.1 | 64.7*[16.7 µM] | . | -0.2 | .
CCCCCn1c(SC(C)C(C)=O)nc2c1c(=O)[nH]c(=O)n2C (stereo not drawn) | 1.9 | -39.8 | 13.4 | 73.4* | .
C[C@@H]1CN([C@H](C)CO)C(=O)Cc2cc(NC(=O)Nc3ccccc3)ccc2O[C@@H]1CN(C)CC1CC1 | . | . | . | -3.5 | .
Cc1cc(NCCCn2ccnc2)n2ncc(-c3ccc(Cl)cc3)c2n1 | . | -87.8 | . | . | 7.3
Cc1cc(C)c(C(=O)NC2CCCc3c2cnn3-c2cccc(C)c2C)o1 (stereo not drawn) | 8.4* | . | -3.0 | -7.0 | -6.6
COc1ccc(-c2nc3ccccc3c(=O)n2N)cc1 | . | -75.7 | . | . | .
NC(=O)COC(=O)c1ccccc1Oc1ccccc1 | 1.2 | 5.4 | -2.1 | 46.4* | -2.8
CCN(CC)c1ccc(NC(=O)c2ccc(Br)o2)cc1 | . | -165.9 | 69.8* | -6.0 | 96.7*
O=[N+]([O-])c1ccc(N2CCCCC2)cc1N1CCOCC1 | 1.0 | 20.3 | -1.4 | 45.3* | 4.2
Cn1c(NCCc2ccncc2)nc2cc(-c3ccsc3)sc2c1=O | 0.9 | 13.3 | -2.6 | -1.2 | .
N/C(=N\OC(=O)c1cccs1)c1cccnc1 | 0.8 | -46.0 | 11.4 | 17.3 | 48.5
COc1cc(/C=C2\SC(=O)N(CCN)C2=O)ccc1OS(=O)(=O)c1cc(C)ccc1C | -0.5 | -13.5 | 39.0* | -6.0 | 0.5
Cc1cc(NC(=O)CCC(=O)N(Cc2ccco2)C2(C(=O)NC3CCCC3)CCC(C)CC2)no1 (stereo not drawn) | -2.1 | 7.2 | -1.4 | -14.4 | 6.5

Compound activity as filed in PubChem BioAssay.
